# Source: the supplement of paper PMC12282887
# ± gives the standard deviation of the averaged measurements.
# Tests used:
# Test in all cases: promoter activity interaction Z-score (Lux/OD deviation from empty-vector control); higher = stronger promoter induction by the compound
# [1] = test system: E. coli BW25113 acrABp lux reporter
# Procedure, shortened: (§1)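 Four 1:2 dilutions of each compound were tested in biological duplicates on E. coli BW25113 carrying low-copy luxCDABE promoter reporters, either wild type or deleted for one of three genes. Cultures of 40 µl LB Lennox in 384-well plates were kept at 37°C and read for OD600 and luminescence every 30 min for 12 h. Integration windows were 0–8 h for wild type and 1–9 h for deletion strains, and wells under 10% of the median growth value were discarded. The score is a Z-transformed residual of growth-normalised luminescence relative to a control fit.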
# [2] = test system: E. coli BW25113 micFp lux reporter
# Procedure, shortened: as §1
# [3] = test system: E. coli BW25113 ompFp lux reporter
# Procedure, shortened: as §1
# [4] = test system: E. coli BW25113 robp lux reporter
# Procedure, shortened: as §1
# [5] = test system: E. coli BW25113 soxSp lux reporter
# Procedure, shortened: as §1
# [6] = test system: E. coli BW25113 tolCp lux reporter
# Procedure, shortened: as §1
# [7] = 19 µg/ml, genetic background: wild type
# [8] = 19 µg/ml, genetic background: ΔmarA
# [9] = 19 µg/ml, genetic background: Δrob
# [10] = 19 µg/ml, genetic background: ΔsoxS
# [11] = 38 µg/ml, genetic background: wild type
# [12] = 38 µg/ml, genetic background: ΔmarA
# [13] = 38 µg/ml, genetic background: Δrob
# [14] = 38 µg/ml, genetic background: ΔsoxS
# [15] = 76.1 µg/ml, genetic background: wild type
# [16] = 76.1 µg/ml, genetic background: ΔmarA
# [17] = 76.1 µg/ml, genetic background: Δrob
# [18] = 76.1 µg/ml, genetic background: ΔsoxS
# [19] = 152.1 µg/ml, genetic background: wild type
# [20] = 152.1 µg/ml, genetic background: ΔmarA
# [21] = 152.1 µg/ml, genetic background: Δrob
# [22] = 152.1 µg/ml, genetic background: ΔsoxS
structure (smiles),measurement,setting,value
COc1cc(C=O)ccc1O [Vanillin],promoter activity interaction Z-score,[1]; [7],-0.0924 ± 0.22
same,promoter activity interaction Z-score,[1]; [8],-1.01 ± 0.36
same,promoter activity interaction Z-score,[1]; [9],-0.237 ± 0.036
same,promoter activity interaction Z-score,[1]; [10],-0.38 ± 0.04
same,promoter activity interaction Z-score,[1]; [11],-0.3 ± 0.17
same,promoter activity interaction Z-score,[1]; [12],0.134 ± 0.85
same,promoter activity interaction Z-score,[1]; [13],-0.312 ± 0.14
same,promoter activity interaction Z-score,[1]; [14],-0.79 ± 0.35
same,promoter activity interaction Z-score,[1]; [15],-0.108 ± 0.02
same,promoter activity interaction Z-score,[1]; [16],-0.501 ± 0.51
same,promoter activity interaction Z-score,[1]; [17],-0.406 ± 0.017
same,promoter activity interaction Z-score,[1]; [18],-0.409 ± 0.11
same,promoter activity interaction Z-score,[1]; [19],0.0819 ± 0.4
same,promoter activity interaction Z-score,[1]; [20],-0.204 ± 0.85
same,promoter activity interaction Z-score,[1]; [21],-0.28 ± 0.056
same,promoter activity interaction Z-score,[1]; [22],-0.339 ± 0.24
same,promoter activity interaction Z-score,[2]; [7],0.414 ± 0.3
same,promoter activity interaction Z-score,[2]; [8],0.0708 ± 0.21
same,promoter activity interaction Z-score,[2]; [9],0.348 ± 0.34
same,promoter activity interaction Z-score,[2]; [10],0.261 ± 0.29
same,promoter activity interaction Z-score,[2]; [11],0.827 ± 0.47
same,promoter activity interaction Z-score,[2]; [12],0.117 ± 0.12
same,promoter activity interaction Z-score,[2]; [13],0.608 ± 0.26
same,promoter activity interaction Z-score,[2]; [14],0.255 ± 0.57
same,promoter activity interaction Z-score,[2]; [15],1.55 ± 0.57
same,promoter activity interaction Z-score,[2]; [16],0.0617 ± 0.059
same,promoter activity interaction Z-score,[2]; [17],0.54 ± 0.19
same,promoter activity interaction Z-score,[2]; [18],0.822 ± 0.14
same,promoter activity interaction Z-score,[2]; [19],1.67 ± 0.3
same,promoter activity interaction Z-score,[2]; [20],0.484 ± 0.14
same,promoter activity interaction Z-score,[2]; [21],1.27 ± 0.44
same,promoter activity interaction Z-score,[2]; [22],1.36 ± 0.11
same,promoter activity interaction Z-score,[3]; [7],-0.994 ± 0.24
same,promoter activity interaction Z-score,[3]; [8],-1.33 ± 0.62
same,promoter activity interaction Z-score,[3]; [9],-1.05 ± 0.28
same,promoter activity interaction Z-score,[3]; [10],-0.69 ± 0.026
same,promoter activity interaction Z-score,[3]; [11],-0.89 ± 0.22
same,promoter activity interaction Z-score,[3]; [12],-1.03 ± 0.49
same,promoter activity interaction Z-score,[3]; [13],-0.857 ± 0.061
same,promoter activity interaction Z-score,[3]; [14],-0.75 ± 0.044
same,promoter activity interaction Z-score,[3]; [15],-0.551 ± 0.35
same,promoter activity interaction Z-score,[3]; [16],-1.2 ± 0.46
same,promoter activity interaction Z-score,[3]; [17],-0.873 ± 0.084
same,promoter activity interaction Z-score,[3]; [18],-0.372 ± 0.057
same,promoter activity interaction Z-score,[3]; [19],-0.504 ± 0.27
same,promoter activity interaction Z-score,[3]; [20],-0.917 ± 0.56
same,promoter activity interaction Z-score,[3]; [21],-0.507 ± 0.057
same,promoter activity interaction Z-score,[3]; [22],0.0107 ± 0.52
same,promoter activity interaction Z-score,[4]; [7],-0.0267 ± 0.12
same,promoter activity interaction Z-score,[4]; [8],-0.748 ± 0.21
same,promoter activity interaction Z-score,[4]; [9],-0.428 ± 0.024
same,promoter activity interaction Z-score,[4]; [10],-0.184 ± 0.93
same,promoter activity interaction Z-score,[4]; [11],-0.354 ± 0.066
same,promoter activity interaction Z-score,[4]; [12],0.11 ± 0.23
same,promoter activity interaction Z-score,[4]; [13],-0.287 ± 0.54
same,promoter activity interaction Z-score,[4]; [14],-0.138 ± 0.42
same,promoter activity interaction Z-score,[4]; [15],-0.265 ± 0.18
same,promoter activity interaction Z-score,[4]; [16],-0.307 ± 0.11
same,promoter activity interaction Z-score,[4]; [17],-0.399 ± 0.16
same,promoter activity interaction Z-score,[4]; [18],-0.0986 ± 0.36
same,promoter activity interaction Z-score,[4]; [19],0.841 ± 1.6
same,promoter activity interaction Z-score,[4]; [20],0.111 ± 0.07
same,promoter activity interaction Z-score,[4]; [21],-0.463 ± 0.3
same,promoter activity interaction Z-score,[4]; [22],0.223 ± 0.32
same,promoter activity interaction Z-score,[5]; [7],-0.29 ± 0.1
same,promoter activity interaction Z-score,[5]; [8],-0.185 ± 0.056
same,promoter activity interaction Z-score,[5]; [9],0.0115 ± 0.23
same,promoter activity interaction Z-score,[5]; [10],-0.409 ± 0.11
same,promoter activity interaction Z-score,[5]; [11],-0.279 ± 0.037
same,promoter activity interaction Z-score,[5]; [12],-0.201 ± 0.018
same,promoter activity interaction Z-score,[5]; [13],0.0294 ± 0.17
same,promoter activity interaction Z-score,[5]; [14],-0.314 ± 0.082
same,promoter activity interaction Z-score,[5]; [15],-0.117 ± 0.062
same,promoter activity interaction Z-score,[5]; [16],-0.32 ± 0.06
same,promoter activity interaction Z-score,[5]; [17],-0.186 ± 0.072
same,promoter activity interaction Z-score,[5]; [18],-0.321 ± 0.11
same,promoter activity interaction Z-score,[5]; [19],-0.196 ± 0.03
same,promoter activity interaction Z-score,[5]; [20],-0.205 ± 0.12
same,promoter activity interaction Z-score,[5]; [21],-0.225 ± 0.11
same,promoter activity interaction Z-score,[5]; [22],-0.367 ± 0.18
same,promoter activity interaction Z-score,[6]; [7],0.0479 ± 0.73
same,promoter activity interaction Z-score,[6]; [8],-0.119 ± 0.31
same,promoter activity interaction Z-score,[6]; [9],0.58 ± 0.34
same,promoter activity interaction Z-score,[6]; [10],0.597 ± 0.78
same,promoter activity interaction Z-score,[6]; [11],0.657 ± 0.53
same,promoter activity interaction Z-score,[6]; [12],0.25 ± 0.54
same,promoter activity interaction Z-score,[6]; [13],0.749 ± 0.62
same,promoter activity interaction Z-score,[6]; [14],-0.627 ± 0.44
same,promoter activity interaction Z-score,[6]; [15],0.993 ± 0.047
same,promoter activity interaction Z-score,[6]; [16],-0.352 ± 0.71
same,promoter activity interaction Z-score,[6]; [17],-0.533 ± 0.45
same,promoter activity interaction Z-score,[6]; [18],0.305 ± 0.97
same,promoter activity interaction Z-score,[6]; [19],-0.199 ± 0.18
same,promoter activity interaction Z-score,[6]; [20],-0.469 ± 1
same,promoter activity interaction Z-score,[6]; [21],0.503 ± 0.78
same,promoter activity interaction Z-score,[6]; [22],1.07 ± 1.8
